Most compounds without a hit are left out; they make up all but 19% or so of the library.
MARV entry inh: inhibitors of Marburg virus binding or cell entry | Marburg virus pseudotyped entry inhibition, cell reporter | Potency, µM (top dose mostly 37.8 µM), actives largely listed as inhibitors | 1.8% of 300,000 active | AID 540276; calls by dose curve; tested in HEK293 cells
Pf growth 48h: inhibits P. falciparum growth in the first generation, 48 h; P. falciparum luciferase growth in erythrocytes, 48 h; Potency, µM (top dose mostly 28.7 µM), usual class: inhibitors; 5.9% of 310,000 active; AID 504832
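Firefly luciferase activity from engineered P. falciparum reports growth; inhibitors lower the luminescent signal. Cultures contained 2% hematocrit erythrocytes at 0.1% final parasitemia.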
Shiga inhibitor: inhibitors of Shiga toxin in Vero cells | Vero cells, Shiga toxin protein synthesis inhibition reporter | inhibition, % at 38.7 µM | 9.2% of 290,000 active; in the data active = inhibition mostly above about 28%, no sharp cut-off; inactive = mostly below about 43%
Pf growth 96h: inhibits malaria parasite growth, 96 h; P. falciparum luciferase reporter growth, 96 h; Potency, µM (series often up to 28.7 µM), actives largely listed as inhibitors; 6.9% of 320,000 active
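Infected RBCs, 2% Hct / 0.05% parasitemia final; luciferase-reporter P. falciparum; cpd 96 h, 37 C, 5% CO2; luciferase detection reagent; luminescence.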
LASV entry inh: Lassa virus entry inhibition; Potency, µM (highest dose often 37.9 µM), hits mostly inhibitors; AID 540256; Lassa virus pseudotype entry inhibition, cell reporter; 1.2% of 300,000 active; calls by dose curve; tested in HEK293 cells; also: nearly all actives have a fitted effect of over 50% in size
CHX counter: affects cycloheximide protein synthesis inhibition readout, counter-screen. cell reporter, cycloheximide protein synthesis inhibition counterscreen. max response, %. 12% of 300,000 active. AID 2314; in the data active = max response mostly above about 13%, no sharp cut-off; inactive = mostly below about 14%; also: read at 38.3 µM for the half of the compounds with a filed dose
A number is an active result; [ ] = another dose, or the depositor's remark. Unless noted, calls follow the shape of the dose curve; as a rule, active = well fitted inhibition curve with a large enough effect; inconclusive = small, poorly fitted or top-dose-only effect, or another doubt; inactive = no such curve, though single readings can be large or run the other way.

COc1ccc(OC)c(C2=Nn3c(nnc3C3CCCCC3)SC2)c1 was read as MARV entry inh inconclusive, Pf growth 48h inconclusive, Shiga inhibitor inactive, Pf growth 96h 9.28µM, LASV entry inh inactive and CHX counter inactive.
For Clc1ccccc1-c1ncc2ccccn12 the results were MARV entry inh inactive, Pf growth 48h inconclusive, Shiga inhibitor inactive, Pf growth 96h inactive, LASV entry inh inactive and CHX counter inactive.
Screening CCN(CC)c1ccc(/C=N/NC(=O)c2cccc(S(=O)(=O)N3CCOCC3)c2)c(O)c1 returned MARV entry inh inconclusive, Pf growth 48h 10µM, Shiga inhibitor inactive, Pf growth 96h inconclusive, LASV entry inh inconclusive and CHX counter inactive.
`O=C(Cc1ccccc1)Nc1ccc(NC(=O)c2ccco2)cc1Cl` gave MARV entry inh inactive, Pf growth 48h inactive, Shiga inhibitor inactive, Pf growth 96h 9.3µM, LASV entry inh inactive and CHX counter inactive.
For CN1CCN(CCCNC(=O)c2cn(C3CCCCC3)c(=O)c3c2c2ccccc2n3C)CC1 the results were MARV entry inh inactive, Shiga inhibitor inactive, Pf growth 96h inactive, LASV entry inh inactive and CHX counter inactive.
`CC(C)(C)NC(=O)C12CC3CC(CC(Cl)(C3)C1)C2` gave MARV entry inh inconclusive, Pf growth 48h inactive, Shiga inhibitor inactive, Pf growth 96h inconclusive, LASV entry inh inactive and CHX counter inactive.
`O=S(=O)(c1cnc[nH]1)N1CCN(c2ccccc2)CC1` gave Shiga inhibitor inactive, Pf growth 96h inconclusive and CHX counter inactive.
For O=C(Nc1cccc(/C=C/c2nc3ccccc3c(=O)[nH]2)c1)c1ccccc1Cl the results were Pf growth 48h inactive, Shiga inhibitor inactive, Pf growth 96h inactive and CHX counter 11.
For Cc1ccc(S(=O)(=O)N2CCOCC2)cc1NC(=O)COc1ccc2c(C)cc(=O)oc2c1 the results were MARV entry inh inconclusive, Pf growth 48h inconclusive, Shiga inhibitor inactive, Pf growth 96h 9.28µM, LASV entry inh inconclusive and CHX counter inactive.
CCOc1ccc2[nH]c(=O)c(CN(Cc3cccs3)Cc3nnnn3C(C)(C)CC)cc2c1 was read as MARV entry inh inconclusive, Pf growth 48h 8.3µM, Shiga inhibitor inactive, Pf growth 96h inactive, LASV entry inh inconclusive and CHX counter inactive.
For O=C(Cn1cc(S(=O)(=O)Cc2ccccc2)c2ccccc21)N1CCOCC1 the results were MARV entry inh inactive, Pf growth 48h inactive, Shiga inhibitor inactive, Pf growth 96h inactive, LASV entry inh inactive and CHX counter inactive.
`O=C(Nc1cc(Cl)ccc1Cl)Nn1cnnc1` gave Pf growth 48h inactive, Shiga inhibitor inactive, Pf growth 96h inconclusive and CHX counter inactive.
Cc1ccc2cc(C(c3nnnn3C3CCCC3)N3CCN(c4ccc(F)cc4)CC3)c(=O)[nH]c2c1 (configuration not stated) was read as MARV entry inh inconclusive, Pf growth 48h 5.9µM, Shiga inhibitor inactive, Pf growth 96h inactive, LASV entry inh inconclusive and CHX counter inactive.
Screening CCc1nnc(NS(=O)(=O)c2ccc(NC(=O)CCC(=O)OC)cc2)s1 returned Pf growth 48h inactive, Shiga inhibitor inactive, Pf growth 96h inconclusive and CHX counter inactive.
For CC(CNC(=O)c1cncc(O)c1)NC(=O)c1cncc(O)c1 (configuration not stated) the results were MARV entry inh inactive, Pf growth 48h inactive, Shiga inhibitor inactive, Pf growth 96h inactive, LASV entry inh inactive and CHX counter inactive.
Screening Oc1ccc(Cl)cc1-c1cc(-c2ccccc2Cl)[nH]n1 returned MARV entry inh inactive, Pf growth 48h 9.3µM, Shiga inhibitor 52, Pf growth 96h inactive, LASV entry inh inactive and CHX counter 23.
COc1ccc(OCc2cc(C(=O)N(C)C3CCOCC3)no2)c2ccccc12 was read as Pf growth 48h inactive, Shiga inhibitor 101.1, Pf growth 96h inactive and CHX counter 46.5.
For O=C(Nc1sc2c(c1C(=O)O)CCC2)c1ccco1 the results were MARV entry inh inactive, Shiga inhibitor inactive, Pf growth 96h inactive, LASV entry inh inactive and CHX counter inactive.
COc1cc(C(=O)NCc2ccc(-c3nc4ccccc4o3)cc2)cc(OC)c1OC was read as MARV entry inh inconclusive, Pf growth 48h inactive, Shiga inhibitor inactive, Pf growth 96h inactive, LASV entry inh inconclusive and CHX counter inactive.
For Oc1ccccc1CN1CCCC(N2CCc3ccccc3C2)C1 (configuration not stated) the results were MARV entry inh inactive, Pf growth 48h 9.28µM, Pf growth 96h 5.22µM, LASV entry inh inactive and CHX counter inactive.
Screening O=c1c2ccccc2nc(SCc2nnc(-c3ccccc3Br)o2)n1Cc1ccco1 returned MARV entry inh inactive, Pf growth 48h inconclusive, Shiga inhibitor inactive, LASV entry inh inconclusive and CHX counter 17.
`O=C1NC(c2ccccc2)=C(c2ccc3ccccc3n2)C(c2ccccc2)N1` (configuration not stated) gave MARV entry inh inconclusive, Pf growth 48h 12µM, Shiga inhibitor inactive, Pf growth 96h 5.2µM, LASV entry inh inconclusive and CHX counter inactive.
For Cc1ccc(NC(=O)CSc2nnc(N)s2)cc1S(=O)(=O)N1CCCCC1 the results were MARV entry inh inactive, Pf growth 48h inconclusive, Shiga inhibitor inactive, Pf growth 96h inconclusive, LASV entry inh inactive and CHX counter inactive.
Screening CCN(CC)S(=O)(=O)c1ccc(C)c(NC(=O)CNc2cccc(S(=O)(=O)N3CCOCC3)c2)c1 returned MARV entry inh inactive, Pf growth 48h inconclusive, Pf growth 96h inconclusive and LASV entry inh inactive.
`O=c1[nH]c(SCC2CCCCO2)nc2ccccc12` (configuration not stated) gave MARV entry inh inactive, Pf growth 48h inactive, Shiga inhibitor 81, Pf growth 96h inactive, LASV entry inh inactive and CHX counter 24.
CCOC(=O)C1C2C=CC3(CN(Cc4ccccc4)C(=O)C13)O2 (configuration not stated) was read as MARV entry inh inactive, Pf growth 48h inactive, Shiga inhibitor inactive, Pf growth 96h inconclusive, LASV entry inh inactive and CHX counter inactive.
`O=C(CCCOc1ccccc1)N1CCN(c2ccccc2)CC1` gave MARV entry inh inconclusive, Shiga inhibitor inactive, Pf growth 96h inconclusive, LASV entry inh inconclusive and CHX counter inactive.
For COc1ccc(C)cc1-n1c(-c2ccc(Cl)cc2)cc2c1CC(C)(C)CC2=O the results were MARV entry inh inactive and LASV entry inh inactive.
CCNC(=S)NCc1ccc(F)cc1 was read as MARV entry inh inactive, Pf growth 48h inactive, Shiga inhibitor inactive, Pf growth 96h inactive, LASV entry inh inactive and CHX counter inactive.
Screening Cc1ccc(NC(=O)c2cc(F)c(F)cc2Cl)nc1 returned MARV entry inh inconclusive, Pf growth 48h inactive, Shiga inhibitor 49, Pf growth 96h inactive, LASV entry inh inactive and CHX counter 58.
CCn1c(CCC(=O)Nc2cc(F)ccc2C)nc2cc(S(=O)(=O)N(C)C)ccc21 was read as MARV entry inh inactive, Pf growth 48h inconclusive, Shiga inhibitor inactive, Pf growth 96h inactive, LASV entry inh inactive and CHX counter inactive.
`O=C(NCC(O)c1ccccc1)Nc1cccs1` (configuration not stated) gave Pf growth 48h inactive, Shiga inhibitor inactive, Pf growth 96h inactive and CHX counter 23.7.
